# From article PMC6664820, “Novel natural and synthetic inhibitors of solute carriers SGLT1 and SGLT2” (Pharmacology Research & Perspectives, 2019)
# Hit rate of the full screen: of about 1,900 compounds, about 40 (2%) showed an effect of 50% or more. What follows is part of a selection rich in strong results, with near analogues and random picks from the rest.
# Biological target: human SGLT1 (hSGLT1) (human, UniProt P13866)
# Assay: primary screen, percent of control activity; higher = less effect of the substance
# Design: single well
# Conditions: 50 µM
# Protocol: Two days before the assay, CHO‐wild type and CHO‐hSGLT1 cells were seeded in maintenance medium at 25 000 cells/well in clear‐bottom black 96‐well cell culture plates. Before the assay, cells were washed 3 times with 150 μL/well D‐glucose free DMEM with 0.3% (w/v) BSA. Library compounds at 50 μmol/L (singlicate) prepared in D‐glucose free DMEM with 160 μmol/L 1‐NBD‐glucose and 0.3% (w/v) BSA and negative controls (triplicate) were added at 100 μL/well and placed in a humidified incubator at 37°C with 5% CO2 for 90 minutes. Next, cells were washed 3 times with DMEM with 0.3% (w/v) BSA (150 μL/well). Care was taken to remove all medium after the last wash. Finally, 1‐NBD‐glucose was extracted from the cells by adding 10 μL/well isopropanol and orbital shaking for 5 minutes at 600 rpm, followed by incubation in the dark for 30 minutes. Fluorescence was measured on a Tecan Infinite M200 Microplate Reader (Tecan, Männedorf, Switzerland) with excitation at 445 nm and emission at 525 nm. The amount of 1‐NBD‐glucose taken up by the CHO‐wild type or CHO‐hSGLT1 cells in the presence or absence of test compounds was interpolated from 1‐NBD‐glucose calibration standards. The background uptake by CHO‐wild type was subtracted from the uptake by CHO‐hSGLT1. Background corrected uptake with test compound was expressed as a percentage of corrected uptake without test compound.
# human SGLT1 (hSGLT1), sequence (P13866 whole entry, looked up): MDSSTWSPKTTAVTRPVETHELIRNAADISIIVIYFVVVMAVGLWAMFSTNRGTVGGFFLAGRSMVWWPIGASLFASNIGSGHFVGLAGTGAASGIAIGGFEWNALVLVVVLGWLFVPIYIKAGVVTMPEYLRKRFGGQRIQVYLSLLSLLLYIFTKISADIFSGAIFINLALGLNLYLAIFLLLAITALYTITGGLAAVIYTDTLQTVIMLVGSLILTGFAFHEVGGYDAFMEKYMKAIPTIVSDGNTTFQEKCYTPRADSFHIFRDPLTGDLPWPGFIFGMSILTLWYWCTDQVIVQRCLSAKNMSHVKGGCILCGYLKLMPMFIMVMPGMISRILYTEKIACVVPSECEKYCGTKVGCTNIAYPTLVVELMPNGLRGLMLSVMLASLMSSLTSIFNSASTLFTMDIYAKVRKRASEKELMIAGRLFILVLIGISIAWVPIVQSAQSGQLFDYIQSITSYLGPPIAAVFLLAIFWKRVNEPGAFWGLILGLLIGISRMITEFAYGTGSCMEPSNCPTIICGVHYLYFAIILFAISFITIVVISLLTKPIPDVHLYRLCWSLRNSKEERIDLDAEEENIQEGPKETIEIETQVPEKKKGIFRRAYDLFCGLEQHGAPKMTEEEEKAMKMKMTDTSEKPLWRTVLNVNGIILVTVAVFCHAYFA
row,Structure (SMILES),NORMALIZED SGLT1 ACTIVITY (%)
1,CCCCC(CC)CNC(=N)NC(=N)NCCCCCCNC(=N)NC(=N)NCC(CC)CCCC.Cl.Cl (stereo not drawn),36%
2,Cc1cc(O)c2c(c1O)C(=O)c1c(O)cc(C)c(O)c1C2=O,127%
3,Cl.Clc1ccc(C(OCCN2CCCCC2)c2ccccc2)cc1 (stereo not drawn),37%
4,CN(Cc1cc(Br)cc(Br)c1N)C1CCCCC1.Cl,44%
5,COC(=O)C1[C@H]2C[C@H]3c4[nH]c5ccccc5c4CCN3C[C@@H]2CC[C@@H]1O.Cl (stereo partly drawn),120%
6,Cl.Cl.NNCc1cccc(O)c1,149%
7,Cc1c(O)c(C(=O)CC(C)C)c2oc3c(C(=O)CC(C)C)c(O)c(C)c(O)c3c2c1O,107%
8,COC(=O)[C@]1(C)CCC[C@]2(C)c3ccc(C(C)C)cc3C(=O)CC12 (stereo partly drawn),89%
9,CN(C)CCCN1c2ccccc2Sc2ccc(C(F)(F)F)cc21.Cl,62%
10,CCCc1ncc(C[n+]2ccccc2C)c(N)n1.Cl.[Cl-],87%
11,OC[C@H]1O[C@@H](n2cnc3c(NCc4ccco4)ncnc32)[C@H](O)[C@@H]1O,142%
12,CCOP(=S)(OCC)SCCSCC,77%
13,CC1(C)C(=O)C=C[C@@]2(C)C1C[C@@H](O)[C@]1(C)C2CC[C@@]2(C)[C@H](c3ccoc3)OC(=O)[C@H]3O[C@]321 (stereo partly drawn),103%
14,COC(=O)[C@@]1(C)CCC[C@]2(C)c3ccc(O)c(C(C)C)c3CCC12 (stereo partly drawn),138%
15,COc1cc2c(cc1O)C(Cc1ccc(O)cc1)N(C)CC2 (stereo not drawn),89%
16,Nc1ccn(C2O[C@H](CO)[C@@H](O)[C@H]2O)c(=O)n1 (stereo partly drawn),107%
17,CC[C@@H](CO)NCCN[C@@H](CC)CO.Cl.Cl,90%
18,COC(=O)CC1C(C)(C)C(OC(C)=O)[C@@H]2[C@@H](OC(C)=O)[C@]34O[C@@]2(O)[C@]1(C)C3CC[C@]1(C)C4=CC(=O)O[C@H]1c1ccoc1 (stereo partly drawn),94%
19,COc1cc(OC)c2c(=O)c(-c3ccccc3)coc2c1,336%
20,COc1ccc2c(=O)cc(-c3ccccc3OC)oc2c1,139%
21,COc1ccc(/C=C/c2cc(O)cc(O)c2)cc1,198%
22,CC(=O)Oc1ccc(Cl)c2cccnc12,202%
23,Cn1nnnc1SCC1=C(C(=O)[O-])N2C(=O)C(NC(=O)C(O)c3ccccc3)C2SC1.[Na+] (stereo not drawn),150%

row,Structure (SMILES),NORMALIZED SGLT1 ACTIVITY (%)
1,Oc1c(Cl)c(Cl)c(Cl)c(Cl)c1Cl,622%
2,COc1cc(/C=C/C(=O)O)ccc1O,147%
3,CN[C@@H](C)[C@@H](O)c1ccccc1.Cl,120%
4,CC(=O)/C(=C\c1ccccc1)CC(=O)O,142%
5,O=C(CCCN1CCN(c2ccccn2)CC1)c1ccc(F)cc1,111%
6,Cl.Cl.O=C(O)COCCN1CCN(C(c2ccccc2)c2ccc(Cl)cc2)CC1 (stereo not drawn),141%
7,CCCCN1CCCCC1C(=O)Nc1c(C)cccc1C.Cl (stereo not drawn),42%
8,ClC1=C(Cl)C2(Cl)C3C(Cl)C=CC3C1(Cl)C2(Cl)Cl (stereo not drawn),57%
9,C[C@H](COc1ccccc1)N[C@H](C)[C@H](O)c1ccc(O)cc1.Cl,119%
10,CC1(C)C(=O)C=C[C@@]2(C)C1=C(O)C(=O)[C@]1(C)C2CC[C@@]2(C)[C@H](c3ccoc3)C[C@H]3O[C@]321 (stereo partly drawn),45%
11,CCCCCCCCCc1ccc(O)cc1,107%
12,COc1cc(O)cc(/C=C/c2ccccc2)c1,494%
13,C[C@]12CCC(=O)C=C1CCC1C2CC[C@@]2(C)C1CC[C@@H]2O (stereo partly drawn),98%
14,CCCCCCCCCN1C[C@H](O)[C@@H](O)[C@H](O)[C@H]1CO,83.2%
15,CC(=O)Nc1ccccc1,112%
16,O=C1CCCC2C3CC(CN12)[C@@H]1CCCCN1C3.[O-][Cl+3]([O-])([O-])O (stereo partly drawn),97%
17,O=C1c2ccccc2C(=O)C1c1ccccc1,111%
18,O=C(O)COc1ccc(Cl)cc1Cl,196%
19,CCC[C@@H]1CCCCN1,85%
20,Cc1nc2ccccn2c(=O)c1CCN1CCC(C(=O)c2ccc(F)cc2)CC1,129%
21,CC(COc1ccccc1)N(CCCl)Cc1ccccc1.Cl (stereo not drawn),35%
22,COc1cc(OC)c(OC)cc1C=O,189%
